TDP-43 yeast inh: qHTS of TDP-43 Inhibitors; Potency, µM (highest dose often 46.1 µM), for the others: top-dose growth rescue (activation), usual class: activators; TDP-43 expressing yeast growth rescue, BacTiter-Glo, 24 h; AID 652104, 2013; actives 1.8% (n = 410,000); also: potency is read from the fitted curve at half-maximal effect; % of control where 0% means no effect; nearly all actives have a fitted effect of over 50% in size
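Yeast expressing TDP-43 (pregrown in raffinose, seeded at OD600=0.02 in galactose medium) exposed to compounds 24 hr at 30 deg C. Growth read by BacTiter-Glo luminescence; rescue of toxicity appears as increased signal.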
pAkt inh: HTS Assay for Inhibitors of Akt Phophorylation: Primary Screen; Neuro2A IGF-stimulated pAkt S473 HTRF, 20 min; stronger effect = lower value; activity change, % for hits at 50 µM; actives 0.32% (n = 360,000); AID 651550, 2012; in the data active = activity change below about -80%; inconclusive = mostly about -51% to -80%; also: % is scaled to controls: 0 for no effect and ±100 for the full control effect
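Neuro2A cells (4,500/well, DMEM with 0.5% FBS) were treated with compound at a single 50 µM final concentration, stimulated with 6 nM IGF for 20 min at 37 °C, and lysed. Phospho-Akt Ser473 was read by HTRF as 665/615 ratio ×10^4.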
aSyn rescue: qHTS of alpha-syn Inhibitors. Potency, µM (top dose mostly 46.1 µM), for inactives: at the top dose growth rescue (activation), most hits filed as activators. Yeast expressing alpha-synuclein, growth rescue, BacTiter-Glo, 24 h. actives 0.14% (n = 370,000); also: potency is read from the fitted curve at half-maximal effect; % of control where 0% means no effect; nearly all actives have a fitted effect of over 65% in size
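Galactose-induced alpha-syn yeast (OD600=0.02, raffinose-pregrown) + pinned cpd, 24 hr, 30 deg C; growth by BacTiter-Glo luminescence. Growth restoration scores as activation.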
Abeta yeast res: qHTS for compounds that reverse cellular toxicity of Amyloid beta (A-beta) peptide in yeast: Primary Screen | AID 1347071, 2019 | Potency, µM (doses to about 46.1 µM), most hits filed as activators | yeast expressing A-beta42, growth rescue, OD600, 48 h; response scale: 0% DMSO, 100% iron-clioquinol control | actives 0.063% (n = 410,000); also: potency is read from the fitted curve at half-maximal effect; nearly all actives have a fitted effect of over 55% in size
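Yeast A-beta toxicity model in growth medium with pinned compounds, 48 h at 30 C; growth read as absorbance at 600 nm. Normalized to FeCl3/clioquinol equimolar mix (positive) and DMSO (negative).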
FUS suppressor: qHTS for Suppressors of FUS Proteinopathy: Primary screen using FUS-linked yeast assay. S. cerevisiae FUS-expressing, growth rescue, OD600, 24 h. Potency, µM (highest dose often 76.6 µM), most hits filed as activators. actives 0.24% (n = 390,000);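 also: potency is read from the fitted curve at half-maximal effect; plate controls were DMSO vehicle for no effect and reference control for full effect; nearly all actives have a fitted effect of over 55% in size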
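Galactose (2%) drives FUS expression in yeast precultured in raffinose; seeding density OD 0.005. Test compounds incubated 24hr at 30C and 99% humidity before absorbance at 600 nm was measured.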
Numbers without * were called inactive; i = inactive; ? = inconclusive; · = no result shown; [ ] = another dose, or the depositor's remark. Most compounds without a hit are left out; they make up all but 2.3% or so of the library. Unless noted, calls follow the shape of the dose curve; as a rule, active = well fitted curve in the direction sought with a large enough effect; inconclusive = small, poorly fitted or top-dose-only effect, or another doubt; inactive = no such curve, though single readings can be large; an effect the other way counts as inactive or inconclusive.

SMILES	TDP-43 yeast inh	pAkt inh	aSyn rescue	Abeta yeast res	FUS suppressor
CCOC(=O)C1CCN(CCC(=O)Nc2ccccc2OC)CC1	5%	·	·	i	i
Cc1ccc(NC(=O)Nc2cccs2)c(Cl)c1	13µM*	i	-19%	i	i
CC(C)(C)NC(=O)C(c1ccccc1F)n1c(=O)c(-c2cc3ccccc3[nH]2)nc2ccccc21 (centres undefined)	?	i	7.1µM*	i	?
O=C(COc1ccccc1C(=O)Nc1ccccc1)Nc1cccc(Cl)c1	·	·	14%	·	·
CCOC(=O)N1CCN(c2nc(C)c3c(n2)CC(C)CC3=O)CC1 (centres undefined)	20µM*	i	1%	i	i
CN(C)CC(C(=O)c1ccccc1)c1ccccc1 (centres undefined)	9%	i	-1%	i	·
Cc1c(CCCl)c(Cl)n2c(nc3ccccc32)c1C#N	7.1µM*	i	2%	i	·
Cc1ccc(-c2nc3ccc(Cl)cn3c2Cc2ccccc2C(F)(F)F)cc1	22µM*	i	7%	i	?
O=C(NC(=S)Nc1ccc(N2CCOCC2)c(Cl)c1)c1cccs1	9%	i	-2%	?	i
Cn1nccc1C(=O)N1CCN(c2cccc(Cl)c2)CC1	22%	i	5%	i	i
COC(=O)c1cccc(Nc2cc(C)nc(-c3ccccc3O)n2)c1	?	i	9%	i	·
O=C(Nc1sc2c(c1C(=O)NCc1ccccc1)CCCC2)c1cc(=O)c2ccccc2o1	-9%	·	·	i	i
O=C(c1ccco1)c1cn(CCOc2ccc(F)cc2)c2ccccc12	18µM*	·	·	i	i
O=C(Cn1c2ncccc2c(=O)n1-c1ccccc1)NCc1ccccc1	13µM*	·	·	i	i
C#CCOc1c(Cl)cc(/C=C2/C(=O)ON=C2C)cc1OCC	18µM*	i	5%	i	i
CCC(=O)Nc1ccc(NCc2ccc(-c3ccccc3)cc2)cc1	13µM*	i	0%	i	i
CC(c1ccccc1)N1CCn2c(nc3cc(NC(=O)c4cccs4)ccc32)C1 (centres undefined)	-57%	i	6%	i	i
COc1ccc2c(c1)CCc1c-2n[nH]c1C(=O)O	-1%	-111%*	0%	i[9.22 µM]	i
c1ccc(OCc2nc(-c3ccncc3)no2)cc1	11µM*	i	4%	i	i
Cc1cc(C)nc(SCC2COc3ccccc3O2)n1 (centres undefined)	14µM*	·	9%	i	i
O=C(Nc1nc2ccsc2c(=O)s1)C1CCC1	10µM*	i	7%	i	i
COc1ccc(CCNC(=O)CSc2nnc(CNc3ccc(Cl)cc3)o2)cc1OC	0%	i	-2%	i	i
CC(=O)c1cccc(NC(=O)C2Cc3c(-c4ccccc4Oc4ccccc4)ccnc3O2)c1 (centres undefined)	?	i	7%	i	?
Cc1c(CC(=O)NCCc2ccccc2F)c(=O)oc2cc(O)c(Cl)cc12	23%	·	·	i	i
C=CCOc1ccc(/C=C/C(C)=N\O)cc1	10µM*	·	·	i	i
CO/N=C(\c1nonc1N)N1CCN(c2ccc(Cl)cc2[N+](=O)[O-])CC1	14µM*	i	4%	i	i
CCCN(C(=O)c1cc2c(=O)oc3ccccc3c2s1)c1ccccc1C	-3%	·	·	i	i
Cc1cc2cc3c(cc2nc1SCC(=O)N1CCCC1)OCCO3	18µM*	i	3%	i	i
CCOc1ccccc1NC(=O)c1sc2nc(C)nc(N3CCOCC3)c2c1C	7.9µM*	i	-14%	i	i

High-throughput results from PubChem BioAssay.
